The panel holds about 83,000 compounds, 20% with a hit somewhere; the sample as a whole holds those more often.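 Values shown are percent growth following 48 h exposure of cells in 96-well plates to a single concentration of compound; below 10 was considered active.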 A number with no mark means an inactive call. Calls of active or inactive are those of the source.
Legend:
Experiment in all cases: NCI-60 one-dose screen, 48 h (100 = growth as untreated, 0 = no growth, -100 = all killed)
Settings in all cases: 10 µM
[1] = system: DU-145 prostate
[2] = system: K-562 leukemia
[3] = system: MDA-MB-231 breast
[4] = system: RXF 393 renal
[5] = system: SF-268 CNS
[6] = system: SF-295 CNS
[7] = system: SF-539 CNS
[8] = system: UACC-257 melanoma
[9] = system: M14 melanoma

Structure (SMILES)	growth [1]	growth [2]	growth [3]	growth [4]	growth [5]	growth [6]	growth [7]	growth [8]	growth [9]
O=C(O)c1cc(C(F)(F)F)cc(C(F)(F)F)c1	116%	95.2%	104%	105%	106%	102%	105%	101%	91.1%
Cc1ccc(S(=O)(=O)Oc2ccccc2-c2ccccc2)cc1	34%	15.3%	55.9%	28.9%	42.5%	8.37% (active)	8.87% (active)	54.4%	6.11% (active)
CCOC(=O)c1cc2c(n1Cc1cccc(OC)c1)-c1oncc1CC2	48.4%	18.5%	52.7%	11.2%	44.8%	3.54% (active)	15.8%	43.6%	16.8%
Nc1nc(SCC#CCCl)c2[nH]cnc2n1	56.5%	38.2%	65.6%	46.7%	52.8%	60.2%	50.4%	50%	54.2%
O=C1c2cc(Cl)ccc2-c2c(O)cc(Cl)cc21	98.8%	57.2%	79.2%	68.8%	86.1%	99.1%	80.7%	105%	91.8%
COc1ccc(NC(=O)CCn2cnc3c(cc(-c4ccccc4)n3-c3ccccc3)c2=O)cc1	97.1%	90.6%	–	64.4%	24.5%	81.5%	47.3%	13%	91.1%
CCCCCN(CCCCC)C(C)C(O)c1ccc2cc(Cl)c3ccccc3c2c1 (stereo not given)	109%	81.4%	92.7%	97.5%	102%	82.7%	104%	97.7%	93.1%
O=C(OCC1OC(n2cc(C(F)(F)F)c(=O)[nH]c2=O)CC1OC(=O)c1ccc([N+](=O)[O-])cc1)c1ccc([N+](=O)[O-])cc1 (stereo not given)	30.3%	62%	95.3%	80.3%	55.6%	63.5%	18.3%	38.4%	-17.6% (active)
CC(C)/C(=N/O)c1ccccc1	114%	104%	99.8%	121%	112%	103%	94.6%	109%	109%
Cn1c(=O)c2[nH]c(C(O)c3ccc(Cl)cc3)nc2n(C)c1=O (stereo not given)	104%	113%	100%	120%	104%	104%	105%	97.7%	90.6%
CCCCOCC(=O)NC(NP(=O)(N(C)C)N(C)C)C(Cl)(Cl)Cl (stereo not given)	139%	84.2%	121%	130%	122%	70%	114%	108%	94.3%
O=C(NCc1cn(Cc2cccc(Oc3ccccc3)c2)nn1)c1cccnc1Nc1ccccc1	59.8%	31.9%	63.7%	33.6%	60.5%	50.1%	54.5%	77%	33.6%
O=C(NNc1nc(N2CCCC2)nc(N2CCCC2)n1)c1ccccc1	107%	–	100%	116%	106%	128%	113%	96.6%	132%
COc1cc(/C=C2\C(=O)Nc3cc(C)c(O)cc32)cc(OC)c1OC	44.6%	15.1%	39.6%	23.5%	60.6%	43.3%	71.3%	-11.1% (active)	65.9%
CCCCNC(=O)Oc1ccc(/C(=C(\C)c2ccc(OC)cc2)c2ccc(OCCN3CCCCC3)cc2)cc1	72.9%	-0.634% (active)	53.4%	28.6%	66.9%	12.5%	5% (active)	-9.86% (active)	-54.8% (active)
COc1cc(NS(C)(=O)=O)ccc1Nc1c2ccc(Cl)cc2nc2c(OC)cccc12	-43.6% (active)	13.4%	62.6%	-11.3% (active)	9.76% (active)	14.5%	-53.8% (active)	34.2%	14.1%

Structure (SMILES)	growth [1]	growth [2]	growth [3]	growth [4]	growth [5]	growth [6]	growth [7]	growth [8]	growth [9]
COc1cc(/C=C/C(=O)c2cc(-c3ccc(F)cc3)ccc2O)cc(OC)c1OC	91.1%	34.5%	60.7%	104%	85.7%	95.1%	89%	68.4%	86.2%
Cc1cn(C(=O)/C(Cl)=C(/Cl)C(=O)O)c2ccccc12	113%	97.9%	96.3%	112%	103%	112%	111%	111%	99.7%
CCOc1nc(-c2ccccc2)cc2c(O)c(C(=O)NC(C)C)[nH]c(=O)c12	107%	95%	106%	78.1%	105%	89.9%	99.3%	84.8%	101%
Cn1cnc([N+](=O)[O-])c1Sc1nnc(-c2ccccc2)c(-c2ccccc2)n1	81.9%	51%	102%	–	85.1%	87.7%	111%	79.9%	76.9%
O=C1/C(=C/c2cccs2)CCC/C1=C\c1cccs1	92.9%	94.8%	–	91.9%	96.2%	104%	100%	96.9%	87.5%
Oc1ccc(Cn2cc3c(c2-c2ccccc2)CCc2cnoc2-3)cc1	106%	70%	81.5%	110%	106%	82%	94.5%	92.2%	89.5%
N#C/C(=C\N1C(=O)/C(=C/c2cccc([N+](=O)[O-])c2)SC1=S)c1nc2ccccc2s1	99.6%	77.1%	79.7%	105%	85.3%	86.9%	80.3%	68.3%	81%
COc1cc(Cn2c(-c3ccccc3)cc3c2-c2oncc2CC3)cc(OC)c1	0.266% (active)	9.87% (active)	5.37% (active)	33.7%	30.6%	-1.16% (active)	-11.9% (active)	55.4%	0.789% (active)
COc1ccc(Cn2cc3c(c2-c2ccccc2)CC(C)(C)c2cnoc2-3)cc1	37.6%	18%	57.6%	20.3%	40.9%	-10.7% (active)	6.34% (active)	58.3%	40.1%
Cn1c(N)c(N=Cc2ccccc2)c(=O)n(C)c1=O	124%	95.8%	98.8%	121%	110%	124%	119%	108%	98.7%
Cc1cc(C#Cc2ccccc2)ccc1-n1c(/C=C/c2cc(O)ccc2O)nc2ccccc2c1=O	2.27% (active)	7.36% (active)	-24.2% (active)	-27.9% (active)	5.15% (active)	-14.6% (active)	-20.9% (active)	20%	-3.57% (active)
O=CNc1c(Cl)cc2c(c1Cl)Cc1cc([N+](=O)[O-])ccc1-2	79.1%	16.4%	63.6%	96.9%	78.8%	77.3%	67.9%	72.6%	28.7%
COc1c(C)c(C)c(OC)c2c1[nH]c(=O)c1c3cccnc3cn21	111%	102%	86.1%	116%	112%	119%	103%	126%	103%
COc1cc(-c2nc(-c3nnc(-c4cccnc4)o3)c3ccccn23)cc(OC)c1OC	114%	95.4%	97.7%	115%	95.7%	79.5%	107%	104%	110%
CCOC(=O)c1c(O)c2cc(-c3ccccc3)nc(OCC)c2c(=O)n1C	107%	97.1%	95.9%	-0.249% (active)	94.3%	95.6%	94.6%	54.9%	87.8%

— PubChem BioAssay (NCI)
